Hit rate of the full screen: of about 48,000 compounds, about 13,000 (27%) showed an effect of 50% or more. The list shows a part of the results.
test system: Wolbachia pipientis; experiment: Anti-Wolbachia Cell-Based Screen; assay type: functional; set-up: scale not given: in the data most compounds retested in dose-response had high values; details: 5 µM

| SMILES | Percent Effect [%] |
| --- | --- |
| CO[C@@H]1CCC[C@@H](N(C)C(=O)c2cn3cc(C)ccc3n2)[C@H]1O | 110.8 |
| O=C(Cn1cccnc1=O)NC(Cc1ccsc1)c1ccccn1 (configuration not stated) | -0.3817 |
| COc1cccc(CC2CCCN2CCCO)c1 (configuration not stated) | 13.01 |
| Cc1cncc(C2CCN(C(=O)c3ccc(-n4cccn4)nc3)CC2)n1 | 157.3 |
| COc1c(CNC2(c3noc(C)n3)CCC2)c(C(C)C)nn1C.Cl | -8.281 |
| CC1CCN(C(=O)CSc2nc3c(cnn3CCO)c(=O)[nH]2)CC1 | 123.1 |
| CCc1noc(CS(=O)(=O)Cc2ccccc2Cl)n1 | -7.562 |
| COc1ccc(-c2nc(CCNCc3ccncc3)co2)cc1 | 89.2 |
| COc1ccc(C(=O)N2CCCC3(CCCC(=O)N3C)C2)cc1 (configuration not stated) | 91.19 |
| Clc1cncc(N2CCCC2c2nnc3n2CCCCC3)n1 (configuration not stated) | 118.9 |
| CCNc1ccnc(NC2CCN(S(C)(=O)=O)CC2)n1 | 1.929 |
| CCS(=O)(=O)CCNC(=O)c1ccc(-c2ccc(C)cc2)cc1F | -13.74 |
| Cc1cccc(C(=O)N2CC[C@@H]3[C@H]2CCC(=O)N3c2ccccc2)n1.O=C(O)C(F)(F)F | -24.35 |
| CC(C)c1ncc2c(n1)CN(Cc1nc(-c3ccoc3)no1)CC2 | -5.396 |
| NS(=O)(=O)CCNC(=O)c1nnn(-c2ccccc2)c1C1CC1 | -6.368 |
| CN1CC(=O)N(C2CCC2)Cc2c(NC3CCNCC3)ncnc21 | 107.9 |
| NS(=O)(=O)c1ccc(F)c(C(=O)NCCSC2CCCCC2)c1 | -0.4963 |
| O=c1cc(N2CCCCC2)cnn1CC(O)C(F)(F)F (configuration not stated) | 110.9 |
| CCOc1cc(C(=O)N(C)C)ccc1NC(=O)C(C)c1ccsc1 (configuration not stated) | -4.912 |

| SMILES | Percent Effect [%] |
| --- | --- |
| CCCn1c(C)c(CC(=O)N(C)CCOC)c2c1CC(C)(C)CC2=O | -2.271 |
| CCc1ccc(C2COCCN2C(=O)Nc2cccc(C(C)=O)c2)o1 (configuration not stated) | -4.107 |
| CCN1CC(CN(C)c2cc(C)nc(N)n2)Oc2ccccc21 (configuration not stated) | 10.5 |
| CC(C)Cn1cnnc1C1CCCN1C(=O)c1ccc(F)cc1F (configuration not stated) | -3.293 |
| COC[C@@H]1CC[C@H]2[C@H](CCN2C(=O)c2ccncc2F)O1.O=C(O)C(F)(F)F | -6.773 |
| CC(C)COC(C)C(=O)NCc1cc(F)cc(F)c1 (configuration not stated) | -4.135 |
| CC1(C)CCC(C(=O)O)c2ccccc21 (configuration not stated) | 1.78 |
| CNCC(=O)Nc1cccc(-c2cnc(NCCO)nc2)c1 | 140.4 |
| O=C(NC1CC1)C1CCc2nnc(C3CC3)n21 (configuration not stated) | 105.6 |
| Cc1cc(NC(=O)C(C)N2CCN(c3nc(C)ns3)CC2)on1 (configuration not stated) | 15.5 |
| Cc1nc2n(n1)CC(NCc1cc(Cl)c3c(c1)OCCCO3)CC2 (configuration not stated) | 2.469 |
| COCCC(=O)N1CCc2nc(N3CCOCC3)nc(NC(C)C)c2C1 | -19.12 |
| COc1ccc(CNC[C@@]2(COc3cccnc3)C[C@@H](O)[C@@H](O)C2)cc1.Cl | -5.616 |
| O=C(O)[C@@H]1CN(Cc2c[nH]c(CC3CCCC3)n2)C[C@H]1c1ccncc1 | -4.479 |
| N#CCCN(C(=O)CN1CCCC1c1ccsc1)c1ccccc1F (configuration not stated) | -4.506 |
| Cc1ccc(C(CNCc2c[nH]nc2C)N(C)C)cc1.Cl (configuration not stated) | -30.61 |
| Cc1cc(C)cc(CN2CCCC2c2noc(C)n2)c1 (configuration not stated) | -1.497 |
| CN1CCC(c2cccc(Cc3ccc(F)cc3)n2)CC1 | -5.274 |

Reference: ChEMBL document CHEMBL3988442, “University of Dundee, Small-Polar-MMV Screening Library” (2021)
